Assay results: a collection of fitness landscapes (doi:10.1126/science.1257360)
In all, about 140,000 sequences were measured (“enrichment ratio after two sorts for PhoP signalling”: median about 0, highest 2% from about 11 on). What follows is part of a selection rich in the highest values, with near analogues and random picks from the rest.

B1: PhoQ; a variant is named by its letters at X, in order, P23837 (parent)
chain: MKKLLRLFFPLSLRVRFLLATAAVVLVLSLAYGMVALIGYSVSFDKTTFRLLRGESNLFYTLAKWENNKLHVELPENIDKQSPTMTLIYDENGQLLWAQRDVPWLMKMIQPDWLKSNGFHEIEADVNDTSLLLSGDHSIQQQLQEVREDDDDAEMTHSVAVNVYPATSRMPKLTIVVVDTIPVELKSSYMVWSWFIYVLSANLLLVIPLLWVAAWWSLRPIEALAKEVRELEEHNRELLNPATTRELTSLVRNLNRLLKSERERYDKYRTTLTDLTHSLKTPLXXLQXXLRSLRSEKMSVSDAEPVMLEQISRISQQIGYYLHRASMRGGTLLSRELHPVAPLLDNLTSALNKVYQRKGVNISLDISPEISFVGEQNDFVEVMGNVLDNACKYCLEFVEISARQTDEHLYIVVEDDGPGIPLSKREVIFDRGQRVDTLRPGQGVGLAVAREITEQYEGKIVAGESMLGGARMEVIFGRQHSAPKDE

Variants of: B1
Test: enrichment ratio after two sorts for PhoP signalling (ratio (wild type AVST 3.29)); higher = more functional
Details: with PhoP (E. coli)

| Variant | enrichment ratio |
| --- | --- |
| SLGY | 1.84 |
| TSWY | 14.1 |
| KYGY | ≤ 0.25 |
| MMWY | ≤ 0.25 |
| LCWY | ≤ 0.25 |
| SIGY | 14.3 |
| VGCD | ≤ 0.25 |
| TPGQ | 16 |
| QPGQ | ≤ 0.25 |
| FAMQ | 45 |
| QAGQ | 24.5 |
| QAMV | ≤ 0.25 |
| QAGD | ≤ 0.25 |
| MAMQ | ≤ 0.25 |
| QAVQ | ≤ 0.25 |
| NAGQ | ≤ 0.25 |
| QGGQ | 8.17 |
| FAVQ | ≤ 0.25 |
| QAMQ | 44.4 |
| KRHT | ≤ 0.25 |
| IASQ | ≤ 0.25 |
| FDMR | ≤ 0.25 |
| HIEP | ≤ 0.25 |
| ITVA | ≤ 0.25 |
| SHRP | ≤ 0.25 |
| NRKT | ≤ 0.25 |

| Variant | enrichment ratio |
| --- | --- |
| GQLV | 7.76 |
| SALF | 9.67 |
| KRAM | ≤ 0.25 |
| MDPE | ≤ 0.25 |
| EKES | ≤ 0.25 |
| ASSQ | 14.5 |
| ASKA | ≤ 0.25 |
| ASSK | ≤ 0.25 |
| ASSS | 11.9 |
| ASHP | ≤ 0.25 |
| ASSR | ≤ 0.25 |
| VWGF | ≤ 0.25 |
| SDHM | ≤ 0.25 |
| AQDN | ≤ 0.25 |
| PECQ | ≤ 0.25 |
| IETV | ≤ 0.25 |
| GVSF | 11.8 |
| GGGF | ≤ 0.25 |
| GNSF | 1.14 |
| GVHF | ≤ 0.25 |
| GYGF | ≤ 0.25 |
| GVGF | 12 |
| DDND | ≤ 0.25 |
| QPHR | ≤ 0.25 |
| FDYT | ≤ 0.25 |
| YIRR | ≤ 0.25 |

| Variant | enrichment ratio |
| --- | --- |
| KSCH | ≤ 0.25 |
| TSCH | 15.8 |
| MMNF | ≤ 0.25 |
| TSHV | 13.7 |
| MMWA | ≤ 0.25 |
| FSCH | 0.442 |
| KSWA | ≤ 0.25 |
| TSWA | 15.4 |
| THHV | ≤ 0.25 |
| TSNF | 16.1 |
| KSHV | ≤ 0.25 |
| KSNF | ≤ 0.25 |
| QSCS | ≤ 0.25 |
| SYVA | ≤ 0.25 |
| GMCC | ≤ 0.25 |
| FQGH | ≤ 0.25 |
| NRAM | ≤ 0.25 |
| KRFS | ≤ 0.25 |
| CNWS | ≤ 0.25 |
| RPDF | ≤ 0.25 |
| KFLF | ≤ 0.25 |
| SCDN | ≤ 0.25 |
| PMCH | ≤ 0.25 |
| LCTA | ≤ 0.25 |
| WITI | ≤ 0.25 |
| KSEI | ≤ 0.25 |

| Variant | enrichment ratio |
| --- | --- |
| MMTI | ≤ 0.25 |
| KSHF | ≤ 0.25 |
| WSEI | ≤ 0.25 |
| TSHE | 5.88 |
| TSTI | 22 |
| TSTA | 14.2 |
| TSHF | 13.4 |
| MMTA | ≤ 0.25 |
| TSEI | 15.3 |
| LGWN | ≤ 0.25 |
| TWGR | ≤ 0.25 |
| FHQM | ≤ 0.25 |
| TARV | ≤ 0.25 |
| QSIY | ≤ 0.25 |
| THHQ | ≤ 0.25 |
| TSHQ | 11.8 |
| KSHQ | ≤ 0.25 |
| DFQV | ≤ 0.25 |
| WHCG | ≤ 0.25 |
| AQLA | 19 |
| AQNL | ≤ 0.25 |
| AQLS | 10.2 |
| AQLN | 31.6 |
| AQTK | ≤ 0.25 |
| AQTS | 12.8 |
| AQLT | 8.16 |

| Variant | enrichment ratio |
| --- | --- |
| AQCN | 4.1 |
| AQTC | 9.55 |
| FEWS | ≤ 0.25 |
| RCQR | ≤ 0.25 |
| FLMM | 1.72 |
| YNDD | ≤ 0.25 |
| IFQD | ≤ 0.25 |
| AKFS | ≤ 0.25 |
| TMCE | 21.2 |
| HACH | ≤ 0.25 |
| NNCV | ≤ 0.25 |
| TMPE | ≤ 0.25 |
| TMIE | ≤ 0.25 |
| TMCH | 15.9 |
| EMCG | ≤ 0.25 |
| TMMH | 5.83 |
| DMCV | ≤ 0.25 |
| KMCG | ≤ 0.25 |
| TMCV | 13.2 |
| TMCG | 15 |
| NTFT | ≤ 0.25 |
| DACN | ≤ 0.25 |
| YKFT | ≤ 0.25 |
| VRAW | ≤ 0.25 |
| EVCN | ≤ 0.25 |
| PEAM | ≤ 0.25 |

| Variant | enrichment ratio |
| --- | --- |
| EYVE | ≤ 0.25 |
| HGYS | ≤ 0.25 |
| QTTN | ≤ 0.25 |
| SFNA | ≤ 0.25 |
| MWTS | ≤ 0.25 |
| PLKT | ≤ 0.25 |
| RNTM | ≤ 0.25 |
| WPSM | ≤ 0.25 |
| TMNE | ≤ 0.25 |
| THGE | ≤ 0.25 |
| NMKE | ≤ 0.25 |
| TMPA | ≤ 0.25 |
| TMKE | 13.6 |
| TMWI | ≤ 0.25 |
| TMCS | 16.8 |
| DMSE | ≤ 0.25 |
| NHGE | ≤ 0.25 |
| TMSE | 15.9 |
| TMGE | 14.8 |
| MMSE | ≤ 0.25 |
| DFCK | ≤ 0.25 |
| IFAG | ≤ 0.25 |
| ECNL | ≤ 0.25 |
